This is an account of results in paper PMC11006913.

Common to all, as to assay: PBM; 200 nM protein, PBS
What all share (conditions): dsDNA, one strand shown

The target of test [1] is ALX1 (Homo sapiens, UniProt Q15699 118-204, L144V).
Test [2] has as its target ALX1 (Homo sapiens, UniProt Q15699 118-204, L144R).
Test [3] deals with ALX1 (Homo sapiens, UniProt Q15699 118-204).
The target in test [4] is ALX3 (Homo sapiens, UniProt O95076 139-225, N203Q).
Test [5] deals with HOXD13 (Homo sapiens, UniProt P35453 263-343, T313R).
Chain of HOXD13 (Homo sapiens, UniProt P35453 263-343, T313R) (P35453 263-343 T313R): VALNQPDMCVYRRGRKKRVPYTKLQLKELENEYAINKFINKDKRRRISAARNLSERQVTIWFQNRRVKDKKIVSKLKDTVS
For test [6], the target named is HOXD13 (Homo sapiens, UniProt P35453 263-343).
Chain of HOXD13 (Homo sapiens, UniProt P35453 263-343) (P35453 263-343): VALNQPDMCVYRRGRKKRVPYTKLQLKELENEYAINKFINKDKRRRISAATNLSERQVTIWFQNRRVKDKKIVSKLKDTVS
Test [7] deals with ALX3 (Homo sapiens, UniProt O95076 139-225).
Chain of ALX3 (Homo sapiens, UniProt O95076 139-225) (O95076 139-225): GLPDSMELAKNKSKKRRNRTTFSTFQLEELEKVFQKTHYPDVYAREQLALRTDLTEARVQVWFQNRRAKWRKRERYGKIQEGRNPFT
The target of test [8] is ALX3 (Homo sapiens, UniProt O95076 139-225, L168Q).
Chain of ALX3 (Homo sapiens, UniProt O95076 139-225, L168Q) (O95076 139-225 L168Q): as the sequence (O95076 139-225) above, with L30Q counted along it
Test [9] concerns the target HOXD13 (Homo sapiens, UniProt P35453 263-343, T313A).
Test [10] addresses ALX3 (Homo sapiens, UniProt O95076 139-225, L168V).
Test [11] deals with ALX3 (Homo sapiens, UniProt O95076 139-225, N203S).
Chain of ALX3 (Homo sapiens, UniProt O95076 139-225, N203S) (O95076 139-225 N203S): as the sequence (O95076 139-225) above, with N65S counted along it

Chain of ALX1 (Homo sapiens, UniProt Q15699 118-204) (Q15699 118-204): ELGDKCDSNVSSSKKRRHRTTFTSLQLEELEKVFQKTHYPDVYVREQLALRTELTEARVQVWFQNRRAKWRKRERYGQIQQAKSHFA
Chain of ALX1 (Homo sapiens, UniProt Q15699 118-204, L144R) (Q15699 118-204 L144R): as the sequence (Q15699 118-204) above, with L27R counted along it
Chain of ALX1 (Homo sapiens, UniProt Q15699 118-204, L144V) (Q15699 118-204 L144V): as the sequence (Q15699 118-204) above, with L27V counted along it
Chain of ALX3 (Homo sapiens, UniProt O95076 139-225, N203Q) (O95076 139-225 N203Q): as the sequence (O95076 139-225) above, with N65Q counted along it
Chain of ALX3 (Homo sapiens, UniProt O95076 139-225, L168V) (O95076 139-225 L168V): as the sequence (O95076 139-225) above, with L30V counted along it
Chain of HOXD13 (Homo sapiens, UniProt P35453 263-343, T313A) (P35453 263-343 T313A): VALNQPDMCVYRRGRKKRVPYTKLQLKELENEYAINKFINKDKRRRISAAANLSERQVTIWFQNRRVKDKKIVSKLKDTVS

On to CTCCTGGA, for which the binding signal with ALX1 [1] was 6.55 upbm affinity estimate (log intensity, higher = more binding, comparable within an allelic series); with ALX1 [2], 6.53 upbm affinity estimate (log intensity, higher = more binding, comparable within an allelic series); with ALX1 [3], 6.48 upbm affinity estimate (log intensity, higher = more binding, comparable within an allelic series).
For the sequence CACCTTCG, the binding signal with ALX1 [1] is 6.61 upbm affinity estimate (log intensity, higher = more binding, comparable within an allelic series); with ALX1 [2] it was 6.38 upbm affinity estimate (log intensity, higher = more binding, comparable within an allelic series); with ALX1 [3], 6.33 upbm affinity estimate (log intensity, higher = more binding, comparable within an allelic series).
For AGGCAAAT, the binding signal in the test with ALX1 [1] was 8.05 upbm affinity estimate (log intensity, higher = more binding, comparable within an allelic series); with ALX1 [2], 7.93 upbm affinity estimate (log intensity, higher = more binding, comparable within an allelic series); with ALX1 [3], 8.18 upbm affinity estimate (log intensity, higher = more binding, comparable within an allelic series).
As to ATTATTGA, the binding signal is 10.4 upbm affinity estimate (log intensity, higher = more binding, comparable within an allelic series) with ALX1 [1]; 10.3 upbm affinity estimate (log intensity, higher = more binding, comparable within an allelic series) with ALX1 [2]; 10.8 upbm affinity estimate (log intensity, higher = more binding, comparable within an allelic series) in the test with ALX1 [3].
Consider ATTGGAAA, for which the binding signal with ALX1 [1] is 8.46 upbm affinity estimate (log intensity, higher = more binding, comparable within an allelic series); in the test with ALX1 [2] it was 8.23 upbm affinity estimate (log intensity, higher = more binding, comparable within an allelic series); with ALX1 [3], 8.59 upbm affinity estimate (log intensity, higher = more binding, comparable within an allelic series).
For the sequence GACTCCCC, the binding signal with ALX1 [1] was 6.43 upbm affinity estimate (log intensity, higher = more binding, comparable within an allelic series); in the test with ALX1 [2], 6.48 upbm affinity estimate (log intensity, higher = more binding, comparable within an allelic series); with ALX1 [3], 6.25 upbm affinity estimate (log intensity, higher = more binding, comparable within an allelic series).
Turning to ATTTAGTA, the binding signal with ALX1 [1] is 9.39 upbm affinity estimate (log intensity, higher = more binding, comparable within an allelic series); with ALX1 [2], 9.22 upbm affinity estimate (log intensity, higher = more binding, comparable within an allelic series); with ALX1 [3], 9.79 upbm affinity estimate (log intensity, higher = more binding, comparable within an allelic series).
As for AGCCACAG, the binding signal in the test with ALX1 [1] is 6.62 upbm affinity estimate (log intensity, higher = more binding, comparable within an allelic series); with ALX1 [2], 6.52 upbm affinity estimate (log intensity, higher = more binding, comparable within an allelic series); with ALX1 [3], 6.67 upbm affinity estimate (log intensity, higher = more binding, comparable within an allelic series).
As to AAAAATGT, the binding signal with ALX1 [1] is 8.02 upbm affinity estimate (log intensity, higher = more binding, comparable within an allelic series); with ALX1 [2], 8.01 upbm affinity estimate (log intensity, higher = more binding, comparable within an allelic series); with ALX1 [3], 8.15 upbm affinity estimate (log intensity, higher = more binding, comparable within an allelic series).
As for CTAGCTGC, the binding signal is 6.42 upbm affinity estimate (log intensity, higher = more binding, comparable within an allelic series) with ALX1 [1]; 6.45 upbm affinity estimate (log intensity, higher = more binding, comparable within an allelic series) with ALX1 [2]; 6.31 upbm affinity estimate (log intensity, higher = more binding, comparable within an allelic series) with ALX1 [3].
In the case of ATTAAGCA, the binding signal with ALX1 [1] was 10.2 upbm affinity estimate (log intensity, higher = more binding, comparable within an allelic series); with ALX1 [2], 9.85 upbm affinity estimate (log intensity, higher = more binding, comparable within an allelic series); with ALX1 [3] it was 10.5 upbm affinity estimate (log intensity, higher = more binding, comparable within an allelic series).
TAGGATAA: the binding signal with ALX1 [1] is 8.45 upbm affinity estimate (log intensity, higher = more binding, comparable within an allelic series); in the test with ALX1 [2], 8.36 upbm affinity estimate (log intensity, higher = more binding, comparable within an allelic series); in the test with ALX1 [3] it was 8.67 upbm affinity estimate (log intensity, higher = more binding, comparable within an allelic series).
On to GGACGGCC, for which the binding signal with ALX1 [1] was 6.43 upbm affinity estimate (log intensity, higher = more binding, comparable within an allelic series); in the test with ALX1 [2] it was 6.53 upbm affinity estimate (log intensity, higher = more binding, comparable within an allelic series); in the test with ALX1 [3], 6.53 upbm affinity estimate (log intensity, higher = more binding, comparable within an allelic series).
Take CCGACGCG: the binding signal is 6.16 upbm affinity estimate (log intensity, higher = more binding, comparable within an allelic series) with ALX1 [1]; 6.27 upbm affinity estimate (log intensity, higher = more binding, comparable within an allelic series) with ALX1 [2]; 6.71 upbm affinity estimate (log intensity, higher = more binding, comparable within an allelic series) in the test with ALX1 [3].
On to CCGAGAGC, for which the binding signal with ALX1 [1] is 6.61 upbm affinity estimate (log intensity, higher = more binding, comparable within an allelic series); with ALX1 [2] it was 6.63 upbm affinity estimate (log intensity, higher = more binding, comparable within an allelic series); with ALX1 [3], 6.63 upbm affinity estimate (log intensity, higher = more binding, comparable within an allelic series).
In the case of AGATCATC, the binding signal in the test with ALX1 [1] was 7.78 upbm affinity estimate (log intensity, higher = more binding, comparable within an allelic series); with ALX1 [2] it was 7.76 upbm affinity estimate (log intensity, higher = more binding, comparable within an allelic series); in the test with ALX1 [3] it was 7.9 upbm affinity estimate (log intensity, higher = more binding, comparable within an allelic series).
Take CTCCTAGC: the binding signal is 6.62 upbm affinity estimate (log intensity, higher = more binding, comparable within an allelic series) in the test with ALX1 [1]; 6.57 upbm affinity estimate (log intensity, higher = more binding, comparable within an allelic series) in the test with ALX1 [2]; 6.52 upbm affinity estimate (log intensity, higher = more binding, comparable within an allelic series) with ALX1 [3].
Turning to CCTTGCCG, the binding signal with ALX1 [1] is 6.69 upbm affinity estimate (log intensity, higher = more binding, comparable within an allelic series); in the test with ALX1 [2], 6.58 upbm affinity estimate (log intensity, higher = more binding, comparable within an allelic series); with ALX1 [3], 6.55 upbm affinity estimate (log intensity, higher = more binding, comparable within an allelic series).
In the case of CGGGTGAG, the binding signal is 6.48 upbm affinity estimate (log intensity, higher = more binding, comparable within an allelic series) with ALX1 [1]; 6.58 upbm affinity estimate (log intensity, higher = more binding, comparable within an allelic series) in the test with ALX1 [2]; 6.62 upbm affinity estimate (log intensity, higher = more binding, comparable within an allelic series) in the test with ALX1 [3].
Turning to TCTGTTAA, the binding signal is 8.7 upbm affinity estimate (log intensity, higher = more binding, comparable within an allelic series) with ALX1 [1]; 8.61 upbm affinity estimate (log intensity, higher = more binding, comparable within an allelic series) in the test with ALX1 [2]; 9.01 upbm affinity estimate (log intensity, higher = more binding, comparable within an allelic series) with ALX1 [3].
For TAATAATA, the binding signal with ALX3 [4] is 8.57 upbm affinity estimate (log intensity, higher = more binding, comparable within an allelic series).
On the same count and under the same terms, to TATAATAA belongs 8.61 upbm affinity estimate (log intensity, higher = more binding, comparable within an allelic series).
Take ACATTTAG: the binding signal was 8.38 upbm affinity estimate (log intensity, higher = more binding, comparable within an allelic series) in the test with ALX1 [1]; 8.16 upbm affinity estimate (log intensity, higher = more binding, comparable within an allelic series) with ALX1 [2]; 8.56 upbm affinity estimate (log intensity, higher = more binding, comparable within an allelic series) with ALX1 [3].
On to ATGTGTAA, for which the binding signal was 8.64 upbm affinity estimate (log intensity, higher = more binding, comparable within an allelic series) with ALX1 [1]; 8.5 upbm affinity estimate (log intensity, higher = more binding, comparable within an allelic series) with ALX1 [2]; 8.88 upbm affinity estimate (log intensity, higher = more binding, comparable within an allelic series) with ALX1 [3].
Regarding CGGACGGA, the binding signal with ALX1 [1] was 6.3 upbm affinity estimate (log intensity, higher = more binding, comparable within an allelic series); with ALX1 [2] it was 6.37 upbm affinity estimate (log intensity, higher = more binding, comparable within an allelic series); with ALX1 [3], 6.28 upbm affinity estimate (log intensity, higher = more binding, comparable within an allelic series).
On to CTGGGCGA, for which the binding signal was 6.34 upbm affinity estimate (log intensity, higher = more binding, comparable within an allelic series) with ALX1 [1]; 6.37 upbm affinity estimate (log intensity, higher = more binding, comparable within an allelic series) with ALX1 [2]; 6.87 upbm affinity estimate (log intensity, higher = more binding, comparable within an allelic series) in the test with ALX1 [3].
Take CATAATAA: the binding signal with ALX3 [4] is 8.54 upbm affinity estimate (log intensity, higher = more binding, comparable within an allelic series).
On the same count and under the same terms, the value for ATAATAAG was 8.64 upbm affinity estimate (log intensity, higher = more binding, comparable within an allelic series).
As for CCAGCGGC, the binding signal is 6.38 upbm affinity estimate (log intensity, higher = more binding, comparable within an allelic series) with ALX1 [1]; 6.67 upbm affinity estimate (log intensity, higher = more binding, comparable within an allelic series) with ALX1 [2]; 6.48 upbm affinity estimate (log intensity, higher = more binding, comparable within an allelic series) in the test with ALX1 [3].
Turning to AATGAACC, the binding signal with ALX1 [1] was 8.42 upbm affinity estimate (log intensity, higher = more binding, comparable within an allelic series); in the test with ALX1 [2], 8.46 upbm affinity estimate (log intensity, higher = more binding, comparable within an allelic series); with ALX1 [3], 8.7 upbm affinity estimate (log intensity, higher = more binding, comparable within an allelic series).
Consider CGCCTTCC, for which the binding signal with ALX1 [1] was 6.24 upbm affinity estimate (log intensity, higher = more binding, comparable within an allelic series); with ALX1 [2], 6.38 upbm affinity estimate (log intensity, higher = more binding, comparable within an allelic series); with ALX1 [3], 6.08 upbm affinity estimate (log intensity, higher = more binding, comparable within an allelic series).
As for ATTAAAAT, the binding signal in the test with ALX3 [4] was 8.53 upbm affinity estimate (log intensity, higher = more binding, comparable within an allelic series); in the test with HOXD13 [5], 10.6 upbm affinity estimate (log intensity, higher = more binding, comparable within an allelic series); with HOXD13 [6], 11.4 upbm affinity estimate (log intensity, higher = more binding, comparable within an allelic series); with ALX3 [7], 11.2 upbm affinity estimate (log intensity, higher = more binding, comparable within an allelic series); with ALX3 [8], 9.54 upbm affinity estimate (log intensity, higher = more binding, comparable within an allelic series); in the test with HOXD13 [9], 11.4 upbm affinity estimate (log intensity, higher = more binding, comparable within an allelic series). Moreover, the binding signal is 9.23 upbm affinity estimate (log intensity, higher = more binding, comparable within an allelic series) in the test with ALX3 [10] and 8.6 upbm affinity estimate (log intensity, higher = more binding, comparable within an allelic series) with ALX3 [11].
Regarding ATATTGTC, the binding signal with ALX1 [1] was 8.09 upbm affinity estimate (log intensity, higher = more binding, comparable within an allelic series); with ALX1 [2], 8.02 upbm affinity estimate (log intensity, higher = more binding, comparable within an allelic series); with ALX1 [3], 8 upbm affinity estimate (log intensity, higher = more binding, comparable within an allelic series).
